The record followed here is PubChem BioAssay (EPA / NIEHS).

Test [1] is described as follows: ATG_CRE_CIS: Attagene CIS-FACTORIAL HepG2 Assay for human cAMP Responsive Element (CRE) binding protein 3 (AID 2282926). As to conditions: HepG2 CRE cis-reporter, Attagene multiplexed mRNA; actives raise or lower the signal. Summed up:
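HepG2 cells transiently transfected with cis-element-driven multiple reporter transcription units; CRE reporter mRNA measured 24 h after dosing by RT-PCR, 6-FAM labelling, HpaI digestion and capillary electrophoresis. Bidirectional fit versus DMSO baseline.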

Test [2] deals with CCAAT/enhancer-binding protein beta (Homo sapiens) (UniProt P17676). The experiment in a line: ATG_C_EBP_CIS: Attagene CIS-FACTORIAL HepG2 Assay for human CCAAT/Enhancer Binding Protein (C/EBP) beta (AID 2282927). As to conditions: HepG2 Attagene cis-factorial transcription factor reporter; actives raise or lower the signal. In a few lines: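 HepG2 transiently transfected with multiplexed reporter units under cis-regulatory promoters reporting endogenous C/EBPb activity. After 24 h exposure, reporter mRNA assayed by RT-PCR, fluorescent labelling, HpaI digestion and capillary electrophoresis; bidirectional fitting versus DMSO.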

Test [3] is described as follows: ATG_DR4_LXR_CIS: Attagene CIS-FACTORIAL HepG2 Assay for human Liver X Receptor (LXR), DR4 submotif (AID 2282929). Conditions: HepG2 Attagene DR4 cis-reporter, mRNA transcription; actives raise or lower the signal. In a few lines:
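DR4 cis-reporter in HepG2, 24 h exposure. Detection: RT-PCR, 6-FAM labelling, CE fragment analysis. Endpoint fitted bidirectionally, DMSO = baseline.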

Test [4] is described as follows: ATG_AP_2_CIS: Attagene CIS-FACTORIAL HepG2 Assay for human Activator Protein 2 (AP-2) (AID 2282932). As to conditions: HepG2 AP-2 cis-reporter, Attagene transcription factor profiling; actives raise or lower the signal. Summed up:
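HepG2 cells transiently transfected with cis-element reporter units and exposed for 24 h. Reporter mRNA measured by RT-PCR, FAM labelling, HpaI digestion and capillary electrophoresis. Changes in either direction fitted relative to DMSO.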

Test [5] in a line: ATG_BRE_CIS: Attagene CIS-FACTORIAL HepG2 Assay for human Bone Morphogenetic Protein (BMP) Response Element (BRE) (AID 2282933). As to conditions: HepG2 BMP response element reporter, Attagene transcription factor profiling; actives raise or lower the signal. In a few lines:
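HepG2 cells transiently transfected with CIS reporter units (endogenous TF activity, BMP response element), dosed 24 h. Reporter mRNA quantified by RT-PCR, fluorescent labelling and capillary electrophoresis; bidirectional fit vs DMSO baseline.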

The target of test [6] is Transcription factor E2F1 (Homo sapiens) (UniProt Q01094). The experiment in a line: ATG_E2F_CIS: Attagene CIS-FACTORIAL HepG2 Assay for human E2F Transcription Factor 1 (AID 2282935). Conditions: HepG2 Attagene cis-reporter, E2F reporter RNA transcripts; actives raise or lower the signal. Summed up: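 Endogenous E2F1 activity read through cis-promoter reporter units transfected into HepG2. After 24 h compound treatment, reporter mRNA measured by RT-PCR, HpaI digestion and capillary electrophoresis. Bidirectional fit versus DMSO.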

Test [7] in a line: ATG_EGR_CIS: Attagene CIS-FACTORIAL HepG2 Assay for human Early Growth Response 1 (EGR1) (AID 2282938). As to conditions: HepG2 Attagene CIS-FACTORIAL EGR reporter mRNA; actives raise or lower the signal. Summed up: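 Endpoint derived by bidirectional fitting versus DMSO vehicle. Method: cis-promoter reporter units transfected into HepG2, 24 h dosing, RNA isolation, RT-PCR with 6-FAM primer extension and HpaI digestion, then capillary electrophoresis fluorescence detection.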

Test [8] is described as follows: ATG_M_19_CIS: Attagene CIS-FACTORIAL HepG2 Assay for M19 Transcription Factor (Internal Marker) (AID 2282939). Conditions: HepG2 Attagene CIS-FACTORIAL M19 internal marker reporter; actives raise or lower the signal. Summed up: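 HepG2 cells transiently transfected with cis-regulated multiplexed reporter units, dosed 24 h. Reporter mRNA quantified by RT-PCR and capillary electrophoresis; internal background marker fitted bidirectionally versus DMSO.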

Test [9] in a line: ATG_Ets_CIS: Attagene CIS-FACTORIAL HepG2 Assay for human Erythroblast Transformation Specific (ETS) (AID 2282941). Conditions: HepG2 ETS cis-reporter transcription, actives raise or lower the signal. In a few lines:
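Steps: transfect HepG2 with multiple reporter units; treat compound 24 h; isolate RNA, DNase-treat, reverse-transcribe; PCR-amplify, label with 6-FAM, digest with HpaI; separate by capillary electrophoresis. Activity fitted both directions versus DMSO.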

Test [10] has as its target Hepatocyte nuclear factor 3-beta (Homo sapiens) (UniProt Q9Y261). The test can be described thus: ATG_FoxA2_CIS: Attagene CIS-FACTORIAL HepG2 Assay for human Forkhead box A2 (FOXA2) (AID 2282942). As to conditions: HepG2 cis-reporter transcription factor activity, 24 h; actives raise or lower the signal. In a few lines:
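Measured: reporter mRNA induction or loss in HepG2 transiently carrying multiple cis-regulated reporter units, 24 h after dosing. Quantified by RT-PCR plus capillary electrophoresis, normalised to DMSO.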

Test [11] can be described thus: ATG_FoxO_CIS: Attagene CIS-FACTORIAL HepG2 Assay for human Forkhead box O (FoxO) (AID 2282943). As to conditions: HepG2 Attagene cis-reporter, FoxO element, mRNA; actives raise or lower the signal. In a few lines: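 HepG2 cells transiently transfected with cis-element-driven reporter units report endogenous FoxO activity. After 24 h chemical exposure, reporter mRNA quantified by RT-PCR, fluorescent labeling, HpaI digestion and capillary electrophoresis; bidirectional fit versus DMSO.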

A short description of test [12]: ATG_GATA_CIS: Attagene CIS-FACTORIAL HepG2 Assay for human GATA Binding Protein (AID 2282944). As to conditions: HepG2 GATA cis-element reporter, Attagene multiplex mRNA; actives raise or lower the signal. In a few lines: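 HepG2 cells transiently transfected with multiplexed cis-element reporter units measure endogenous GATA activity; after 24 h compound exposure, reporter mRNA quantified by RT-PCR and capillary electrophoresis. Changes fitted in both directions vs DMSO.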

Test [13] can be described thus: ATG_GLI_CIS: Attagene CIS-FACTORIAL HepG2 Assay for human Zinc Finger Protein GLI1 (AID 2282945). As to conditions: HepG2, Attagene cis-factorial reporter mRNA, GLI element; actives raise or lower the signal. Summed up:
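Transiently transfected HepG2 cells report endogenous transcription factor activity via cis-element-driven reporter units. After 24 h compound exposure, reporter mRNA was measured by RT-PCR with capillary electrophoresis; bidirectional fitting against DMSO baseline.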

Test [14] in a line: ATG_M_06_CIS: Attagene CIS-FACTORIAL HepG2 Assay for M06 Transcription Factor (Internal Marker) (AID 2282950). Conditions: HepG2 Attagene CIS-FACTORIAL M06 internal marker reporter; actives raise or lower the signal. In a few lines: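 Internal background marker within multiplexed cis-reporter HepG2 system. Cells transiently transfected, dosed 24 h; reporter mRNA measured by RT-PCR, HpaI digestion and capillary electrophoresis. Bidirectional fit relative to DMSO.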

Test [15] concerns the target Hepatocyte nuclear factor 6 (Homo sapiens) (UniProt Q9UBC0). The test can be described thus: ATG_HNF6_CIS: Attagene CIS-FACTORIAL HepG2 Assay for human Hepatocyte Nuclear Factor 6 (HNF6) (AID 2282952). Conditions: HepG2 Attagene cis-factorial HNF6 reporter transcription; actives raise or lower the signal. In a few lines: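 HepG2 cells transiently transfected with cis-element-driven multiplexed reporter units measuring endogenous transcription factor activity. After 24 h exposure, reporter mRNA quantified by RT-PCR, FAM-labelled fragments and capillary electrophoresis; bidirectional fitting versus DMSO.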

The nature of test [16]: ATG_MRE_CIS: Attagene CIS-FACTORIAL HepG2 Assay for human Metal Responsive Element (MRE) (AID 2282954). Conditions: HepG2 MRE cis-reporter transcription, Attagene multiplex; actives raise or lower the signal. Summed up: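 HepG2 cells transiently transfected with cis-element-driven reporter units; mRNA measured 24 h after dosing. Reporter transcripts quantified by RT-PCR, FAM labelling, HpaI digestion and capillary electrophoresis; bidirectional fit versus DMSO.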

In test [17] the target is Paired box protein Pax-6 (Homo sapiens) (UniProt P26367). The experiment in a line: ATG_Pax6_CIS: Attagene CIS-FACTORIAL HepG2 Assay for human Paired Box 6 (PAX6) (AID 2282956). As to conditions: HepG2 CIS-FACTORIAL PAX6 reporter transcription, RNA readout; actives raise or lower the signal. Summed up: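 Transient MRTU transfection of HepG2 → compound exposure 24 h → TriZol RNA, oligo(dT) RT → PCR, 6-FAM primer extension, HpaI cut → capillary electrophoresis; activity fitted both directions against DMSO.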

Test [18] in a line: ATG_PXRE_CIS: Attagene CIS-FACTORIAL HepG2 Assay for human Pregnane X Receptor Element (PXRE) (AID 2282957). Conditions: HepG2 Attagene CIS-FACTORIAL PXRE reporter, mRNA; actives raise or lower the signal. Summed up: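 HepG2 cells transiently transfected with cis-element-driven multiplexed reporter units; after 24 h chemical exposure, reporter mRNA measured by RT-PCR, 6-FAM labelling, HpaI digestion and capillary electrophoresis. Bidirectional fitting relative to DMSO.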

Test [19] is described as follows: ATG_Sox_CIS: Attagene CIS-FACTORIAL HepG2 Assay for human SRY-box transcription factor (SOX) (AID 2282960). Conditions: HepG2 Attagene cis-factorial SOX reporter, mRNA; actives raise or lower the signal. Summed up: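 Gain- or loss-of-signal endpoint, fitted bidirectionally with DMSO as negative control. Based on reporter mRNA from transfected HepG2 cells harvested 24 h post-treatment and quantified via RT-PCR and capillary electrophoresis.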

Test [20] concerns the target Androgen receptor (Homo sapiens) (UniProt P10275). The experiment in a line: ATG_AR_TRANS: Attagene TRANS-FACTORIAL HepG2 Assay for human Androgen Receptor (AR) (AID 2282973; active means hit-call score of the fitted dose curve at least 0.9, where 1 is the maximum). As to conditions: HepG2 Attagene TRANS-FACTORIAL AR reporter transcription. In a few lines: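 HepG2 cells transiently transfected with AR-Gal4 chimera and GAL4-UAS reporter units; chemical exposure 24 h. Reporter mRNA quantified by RT-PCR with fluorescent labelling and capillary electrophoresis; gain-of-signal fitted against DMSO.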

Inconclusive results are not listed. Active and inactive are the calls of the source. How the source made its calls, unless noted: active means hit-call score of the fitted dose curve at least 0.9, where 1 is the maximum; inactive means score below 0.9.

Hepatocyte nuclear factor 6 (Homo sapiens), sequence (Q9UBC0 whole entry, looked up, the tested form may be a part): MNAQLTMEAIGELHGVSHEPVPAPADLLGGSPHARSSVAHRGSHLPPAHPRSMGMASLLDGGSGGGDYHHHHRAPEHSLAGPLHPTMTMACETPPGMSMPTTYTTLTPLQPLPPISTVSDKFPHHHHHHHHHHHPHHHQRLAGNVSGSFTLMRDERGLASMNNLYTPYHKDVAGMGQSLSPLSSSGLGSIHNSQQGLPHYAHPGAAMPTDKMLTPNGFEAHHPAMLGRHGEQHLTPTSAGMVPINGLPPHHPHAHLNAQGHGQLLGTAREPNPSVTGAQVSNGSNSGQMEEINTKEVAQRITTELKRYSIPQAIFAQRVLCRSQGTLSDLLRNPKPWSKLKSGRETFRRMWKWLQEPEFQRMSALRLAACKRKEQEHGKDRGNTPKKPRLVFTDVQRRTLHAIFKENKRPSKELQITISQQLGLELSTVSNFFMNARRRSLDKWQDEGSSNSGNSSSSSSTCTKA
Hepatocyte nuclear factor 3-beta (Homo sapiens), sequence (Q9Y261 whole entry, looked up): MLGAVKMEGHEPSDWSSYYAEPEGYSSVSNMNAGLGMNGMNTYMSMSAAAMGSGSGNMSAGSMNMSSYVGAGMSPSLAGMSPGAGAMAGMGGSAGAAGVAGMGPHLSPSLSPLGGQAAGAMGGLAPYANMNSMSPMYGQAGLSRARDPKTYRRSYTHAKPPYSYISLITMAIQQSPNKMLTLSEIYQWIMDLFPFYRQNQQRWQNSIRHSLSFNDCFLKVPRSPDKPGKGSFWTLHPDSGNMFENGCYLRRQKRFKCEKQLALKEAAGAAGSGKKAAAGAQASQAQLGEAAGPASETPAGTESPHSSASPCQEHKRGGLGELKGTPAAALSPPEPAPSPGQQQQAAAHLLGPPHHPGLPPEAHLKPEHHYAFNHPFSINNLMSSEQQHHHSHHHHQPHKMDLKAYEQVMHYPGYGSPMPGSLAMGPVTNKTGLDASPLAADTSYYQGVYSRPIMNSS
Paired box protein Pax-6 (Homo sapiens), sequence (P26367 whole entry, looked up): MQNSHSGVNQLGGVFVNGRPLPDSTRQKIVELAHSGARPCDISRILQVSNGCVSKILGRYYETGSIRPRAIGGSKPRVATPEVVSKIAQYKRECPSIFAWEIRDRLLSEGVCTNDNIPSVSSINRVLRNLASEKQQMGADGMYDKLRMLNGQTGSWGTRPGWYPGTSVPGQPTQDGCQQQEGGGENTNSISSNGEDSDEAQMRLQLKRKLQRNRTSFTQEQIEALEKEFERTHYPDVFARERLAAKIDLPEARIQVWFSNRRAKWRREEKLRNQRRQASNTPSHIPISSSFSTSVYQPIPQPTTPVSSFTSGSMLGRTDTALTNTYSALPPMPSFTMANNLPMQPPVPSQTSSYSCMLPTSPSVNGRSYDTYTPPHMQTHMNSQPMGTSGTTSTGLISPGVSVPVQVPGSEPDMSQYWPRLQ
CCAAT/enhancer-binding protein beta (Homo sapiens), sequence (P17676 whole entry, looked up): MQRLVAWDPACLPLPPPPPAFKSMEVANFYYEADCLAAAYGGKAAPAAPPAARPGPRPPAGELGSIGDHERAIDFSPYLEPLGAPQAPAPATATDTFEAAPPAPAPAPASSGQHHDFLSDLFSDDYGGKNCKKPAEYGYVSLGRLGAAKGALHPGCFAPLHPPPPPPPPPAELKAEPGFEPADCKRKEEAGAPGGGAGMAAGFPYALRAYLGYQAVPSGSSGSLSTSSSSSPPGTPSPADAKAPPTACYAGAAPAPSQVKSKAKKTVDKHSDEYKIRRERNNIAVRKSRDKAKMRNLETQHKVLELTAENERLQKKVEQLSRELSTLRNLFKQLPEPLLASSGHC
Transcription factor E2F1 (Homo sapiens), sequence (Q01094 whole entry, looked up): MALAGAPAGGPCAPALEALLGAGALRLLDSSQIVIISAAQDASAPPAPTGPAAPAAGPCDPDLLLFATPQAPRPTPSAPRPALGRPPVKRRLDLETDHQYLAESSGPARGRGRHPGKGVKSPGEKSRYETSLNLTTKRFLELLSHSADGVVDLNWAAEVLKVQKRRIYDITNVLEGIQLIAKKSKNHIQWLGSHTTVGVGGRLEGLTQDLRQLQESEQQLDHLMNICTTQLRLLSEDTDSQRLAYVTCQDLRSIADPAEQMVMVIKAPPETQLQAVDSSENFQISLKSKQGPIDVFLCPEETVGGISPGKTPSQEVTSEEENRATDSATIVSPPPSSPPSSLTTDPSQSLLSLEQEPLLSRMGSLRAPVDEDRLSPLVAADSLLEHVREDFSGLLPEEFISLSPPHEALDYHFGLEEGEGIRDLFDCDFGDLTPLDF
Androgen receptor (Homo sapiens), sequence (P10275 whole entry, looked up, the tested form may be a part): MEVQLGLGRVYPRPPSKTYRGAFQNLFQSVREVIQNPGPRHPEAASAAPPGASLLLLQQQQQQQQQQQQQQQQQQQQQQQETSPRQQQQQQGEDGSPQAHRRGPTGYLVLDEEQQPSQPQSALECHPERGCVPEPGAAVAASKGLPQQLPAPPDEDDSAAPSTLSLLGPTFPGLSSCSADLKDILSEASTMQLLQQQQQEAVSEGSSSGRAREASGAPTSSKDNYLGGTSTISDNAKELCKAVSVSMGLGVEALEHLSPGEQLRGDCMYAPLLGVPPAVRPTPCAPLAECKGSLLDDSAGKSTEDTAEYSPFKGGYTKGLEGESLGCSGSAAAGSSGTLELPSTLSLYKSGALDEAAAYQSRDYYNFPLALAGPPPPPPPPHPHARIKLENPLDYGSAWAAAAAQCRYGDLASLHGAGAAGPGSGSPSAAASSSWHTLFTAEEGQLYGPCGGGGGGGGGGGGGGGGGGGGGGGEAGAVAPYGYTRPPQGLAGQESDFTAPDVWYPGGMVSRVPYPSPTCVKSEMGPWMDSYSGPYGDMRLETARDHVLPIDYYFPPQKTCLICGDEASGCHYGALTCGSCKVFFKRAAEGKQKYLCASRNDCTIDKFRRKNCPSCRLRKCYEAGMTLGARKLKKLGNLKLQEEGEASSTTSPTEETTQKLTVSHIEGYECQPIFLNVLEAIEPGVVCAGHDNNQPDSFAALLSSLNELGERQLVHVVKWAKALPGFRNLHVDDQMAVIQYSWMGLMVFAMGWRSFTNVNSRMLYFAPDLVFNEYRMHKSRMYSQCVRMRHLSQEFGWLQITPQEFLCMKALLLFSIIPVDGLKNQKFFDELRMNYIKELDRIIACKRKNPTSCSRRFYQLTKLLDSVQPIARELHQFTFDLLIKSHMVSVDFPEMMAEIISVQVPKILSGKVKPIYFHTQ

By AC50 is commonly meant the midpoint of the concentration-response curve, whichever way the signal moves. `O=c1[nH]c(Cl)c(Cl)cc1Cl`: the compound was called inactive in test [1], in test [2], in test [3], in [4], in test [5] and in test [6]. In addition, the compound was called inactive in [7], in test [8], in test [9], in [10], in test [11] and in test [12]. Further, the compound was called inactive in [13], in test [14], in test [15], in [16], in test [17] and in test [19]. Moreover, in [20], the compound was classed as inactive. Moreover, the concentration at half-maximal activity (AC50) in test [18] was 38.7 µM (active).
With `CCC1CCC(=O)O1` (stereo unspecified), the call in test [1], in test [2], in [3], in test [4], in [5] and in test [6] was inactive. The result in test [7], in test [8], in [9], in [10], in test [11] and in test [12] was inactive. The compound was classed as inactive in [13], in test [14], in test [15], in [16], in [17] and in test [19]. Further, in test [18], the half-maximal activity concentration (AC50) was 27.3 µM (active).
As for `N#CC(c1ccccc1)c1ccccc1`, the compound was classed as inactive in test [1], in test [2], in test [3], in [4], in test [5] and in [6]. In addition, the outcome in [7], in test [8], in test [9], in test [10], in test [11] and in test [12] was inactive. Besides, the outcome in test [13], in [14], in test [15], in test [16], in [17] and in [19] was inactive. The AC50 in test [18] is 11.1 µM (active).
As to `CC1(C)CC(=O)CC(C)(C)N1[O]`, the compound was classed as inactive in test [1], in test [2], in test [3], in test [4], in test [5] and in test [6]. The outcome in [7], in [8], in test [9], in [10], in test [11] and in test [12] was inactive. Further, the compound was classed as inactive in [13], in [14], in [15], in [16], in test [17] and in test [19]. The AC50 in [18] is 33.2 µM (active).
On to `C[N+](=O)[O-]`, for which the call in [1], in [2], in test [3], in test [4], in test [5] and in test [6] was inactive. Further, the compound was called inactive in test [7], in test [8], in [9], in test [10], in test [11] and in test [12]. The outcome in test [13], in test [14], in test [15], in [16], in test [17] and in test [18] was inactive. Also, the result in [19] was inactive.
